The text below walks through data of PubChem BioAssay (NCI).

Molecules are shown by their SMILES. About 79,000 compounds went through this panel and 15% of them were active in at least one assay; those are over-represented in the sample as a whole. Unmarked numbers belong to inactive results. Activity calls are given as the source filed them. No stated cut-off is given here; in the data, active means growth inhibition above about 70%; inactive means the rest.

The nature of test [1]: NCI Yeast Anticancer Drug Screen. Data for the rad50 strain (AID 155).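 Further: 0% = growth of vehicle-only cultures of the same strain.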 To be noted: S. cerevisiae rad50 strain growth inhibition; at 50.0 µM; stronger effect = higher value. The method in brief:
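Vehicle-treated cultures provide the reference for the growth inhibition reported for compound-exposed, repair-deficient yeast.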

Test [2] is described as follows: NCI Yeast Anticancer Drug Screen. Data for the mec2-1 strain (AID 157). The note with it: S. cerevisiae mec2-1 strain, at 50.0 µM, stronger effect = higher value. A digest of the protocol:
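Yeast mec2-1 mutant treated with compound. Readout: growth inhibition vs vehicle controls.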

Test [3] in a line: NCI Yeast Anticancer Drug Screen. Data for the sgs1 mgt1 strain (AID 161).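 Further: 0% = growth of cultures given vehicle only.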 The note with it: S. cerevisiae sgs1 mgt1 strain, at 50.0 µM, stronger effect = higher value. A digest of the protocol:
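Mutant yeast exposed to compound; growth scored against vehicle-only wells.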

Test [4] in a line: NCI Yeast Anticancer Drug Screen. Data for the cln2 rad14 strain (AID 165).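 Further: 0% = growth equal to vehicle treated cultures.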 To be noted: S. cerevisiae cln2 rad14 strain, at 50.0 µM, stronger effect = higher value. A digest of the protocol: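 cln2 rad14 yeast strain; compound exposure; growth inhibition read vs vehicle controls.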
A short description of test [5]: NCI Yeast Anticancer Drug Screen. Data for the bub3 strain (AID 167). The note with it: S. cerevisiae bub3 mutant strain, at 50.0 µM, stronger effect = higher value. The method in brief:
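Mutant yeast screening strain plus compound; vehicle-treated cultures serve as the 0% inhibition reference.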

Test [6] is described as follows: NCI Yeast Anticancer Drug Screen. Data for the mlh1 rad18 strain (AID 175). To be noted: S. cerevisiae mlh1 rad18 strain growth inhibition; at 50.0 µM; stronger effect = higher value. A digest of the protocol: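 Yeast w/ defined DNA-repair lesions; compound exposure; growth vs vehicle controls → % inhibition.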

Regarding `C=C1C(=O)C23CC1C[C@H](OC(C)=O)C2C1(C)C(OC(C)=O)C[C@H](O)C(C)(C)[C@H]1C(O)[C@@H]3OC(C)=O` (some centres not stated), the growth inhibition in test [1] is 9.8%; in test [2], -3.85%; in test [3], 3.25%; in test [4], -2.95%; in test [5], 24.1%; in test [6], 20.3%.

On to `CCOC(=O)c1cc(/C=C/C(C)=C/C(=O)OC)oc1C`, for which the growth inhibition in test [1] is 6.85%; in test [2], 1.4%; in test [3], -0.45%; in test [4], -13.3%; in test [5], 5.4%; in test [6], 1.25%.

Turning to `CC(C)=CCCc1ccc2c(c1)C(=O)c1cc3c(cc1C2=O)OCO3`, the growth inhibition is -13.9% in test [1]; 15.1% in test [2]; 21.1% in test [3]; 9.6% in test [4]; 10.6% in test [5]; -2.1% in test [6].

Regarding `Cc1cc(N(CCO)CCO)c2ccc3cc4ccccc4cc3c2n1`, the growth inhibition in test [1] was 38.5%; in test [2], 16.6%; in test [3] it was 9.35%; in test [4], 8.3%; in test [5] it was 18.3%; in test [6] it was 23.9%.

In the case of `Cc1ccc(C)c(NC(=O)CC/C(=N\NC(=O)c2c(O)ccc3ccccc23)C(C)C(=O)c2ccc(O)cc2)c1` (configuration not stated), the growth inhibition in test [1] was 10.2%; in test [2] it was 36.5%; in test [3], -5.55%; in test [4], 12.6%; in test [5], 16.1%; in test [6] it was 20.8%.

For `CC(=O)Oc1ccc(-c2ccccc2)cc1`, the growth inhibition in test [1] was 23.3%; in test [2] it was 20.8%; in test [3], 16%; in test [4] it was 3.1%; in test [5], 18%; in test [6] it was 26.3%.

With `N/N=C(\Cc1ccccc1)NN=C(N)N`, the growth inhibition in test [1] was 13.6%; in test [2], -11.2%; in test [3], 14.8%; in test [4], 20.1%; in test [5], -9.45%; in test [6] it was 20.3%.

In the case of `CC=C=C(C)CN`, the growth inhibition is -6.4% in test [1]; -3.8% in test [2]; -9.6% in test [3]; -7.95% in test [4]; -6.25% in test [5]; -8.45% in test [6].

Turning to `OCCOc1ccc(OCCO)cc1`, the growth inhibition in test [1] was -2.1%; in test [2], -5.65%; in test [3], -8.95%; in test [4], -39.7%; in test [5], 9.9%; in test [6], -8.45%.

With `CCCCOC1OC[N+](C)(C)CC1(C)C` (configuration not stated), the growth inhibition was 20.2% in test [1]; -2.65% in test [2]; -10.1% in test [3]; 3.7% in test [4]; -0.45% in test [5]; 26.2% in test [6].

Turning to `Nc1cc(Cl)c([N+](=O)[O-])cc1O`, the growth inhibition is 6.2% in test [1]; 18.4% in test [2]; 5.55% in test [3]; -66.2% in test [4]; 5.05% in test [5]; -12% in test [6].

`CCC(CC)C(=O)O`: the growth inhibition in test [1] was -11.2%; in test [2], -3.5%; in test [3], -34.4%; in test [4] it was -22.5%; in test [5], 7.85%; in test [6] it was -34.8%.

Take `CCOC(=O)NC(C)=O`: the growth inhibition in test [1] is -10.4%; in test [2] it was -27.9%; in test [3], 14.1%; in test [4] it was -16.3%; in test [5], -19.3%; in test [6], -20.8%.

For `CC(C)(c1ccccc1)[Si](c1ccccc1)(c1ccccc1)c1ccccc1`, the growth inhibition was 30.1% in test [1]; -7.05% in test [2]; 9.95% in test [3]; 3.2% in test [4]; -6.85% in test [5]; 0.65% in test [6].

Take `Cc1ccc(CC(=O)N(C)C)c([N+](=O)[O-])c1`: the growth inhibition in test [1] is -9.5%; in test [2], -7.15%; in test [3] it was -1%; in test [4], 0.95%; in test [5], -8.45%; in test [6] it was -25.1%.

Consider `Oc1ccc(O)c(-n2cccn2)c1-n1cccn1`, for which the growth inhibition is -0.85% in test [1]; -4.55% in test [2]; -1.6% in test [3]; 6.3% in test [4]; 0% in test [5]; -2.75% in test [6].

For `Cc1ccc(-n2c(C)n[nH]c2=O)cc1`, the growth inhibition in test [1] is -10.7%; in test [2], -18%; in test [3], -9.8%; in test [4], 8%; in test [5], -4.3%; in test [6], 3.2%.

On to `C[n+]1ccccc1/C=C/c1csc2ccccc12`, for which the growth inhibition in test [1] is -0.85%; in test [2], 5.35%; in test [3] it was 4.75%; in test [4], -11.8%; in test [5], -0.6%; in test [6], -3.8%.

Turning to `Cc1cc(Sc2ccccc2)nc2ccccc12`, the growth inhibition is 8.5% in test [1]; -12.2% in test [2]; 41.6% in test [3]; 4.1% in test [4]; 48.5% in test [5]; 12.3% in test [6].

Take `C=CC1(C(=O)O)CCC(C(C)(C)C)CC1` (configuration not stated): the growth inhibition was 42.9% in test [1]; 42% in test [2]; 31.6% in test [3]; 36.1% in test [4]; 21.6% in test [5]; 13.3% in test [6].

As for `CCOC(=O)C(=O)C(C(=O)c1ccccn1)c1nc2n(c1O)C(=N)N=N2` (configuration not stated), the growth inhibition in test [1] was -4.1%; in test [2], 4.4%; in test [3] it was -3.1%; in test [4], -0.25%; in test [5], -5.35%; in test [6], 5.3%.

Consider `NC(=N\C1=NCCN1)/C(N)=N/C1=NCCN1`, for which the growth inhibition in test [1] is -13.4%; in test [2], 5.35%; in test [3] it was -1.35%; in test [4] it was -29.5%; in test [5], -2.3%; in test [6] it was -13.2%.

For the molecule `CC12CC(=O)OC(Cc3ccccc31)O2` (configuration not stated), the growth inhibition was -50.4% in test [1]; -27.1% in test [2]; -51.7% in test [3]; -1.25% in test [4]; -63.6% in test [5]; -40.5% in test [6].

As to `Nc1nc(N)c2nn(-c3ccc(C(=O)O)cc3)nc2n1`, the growth inhibition was -13.6% in test [1]; 7.85% in test [2]; -5.15% in test [3]; -16.9% in test [4]; -11.2% in test [5]; 6.05% in test [6].

With `CC1=NN(C(=O)CC(=O)Nc2ccc(C(=O)O)cc2)C(=O)C1N=Nc1ccccc1C(=O)O` (configuration not stated), the growth inhibition was 18.1% in test [1]; 18% in test [2]; 6.25% in test [3]; -6.5% in test [4]; -1.9% in test [5]; 25.7% in test [6].

For the molecule `Cn1c(N)c(NC(=S)NCC2CCCCC2)c(=O)n(C)c1=O`, the growth inhibition was -2.8% in test [1]; -5% in test [2]; -1.2% in test [3]; -9.6% in test [4]; -3.6% in test [5]; 1.5% in test [6].

In the case of `C=C(CC(=O)OC)C(=O)OC`, the growth inhibition is 12.3% in test [1]; -2.9% in test [2]; 8.45% in test [3]; 7.8% in test [4]; 4.15% in test [5]; 9.45% in test [6].

For `CCN1C(=O)/C(=C\c2ccccc2)N=C1C`, the growth inhibition in test [1] is 2.45%; in test [2], -7.35%; in test [3], 5.55%; in test [4], -58%; in test [5] it was -12.8%; in test [6], -42%.

In the case of `C=CCNC(=S)NNC(=O)c1ccncc1`, the growth inhibition was -19.8% in test [1]; -10.3% in test [2]; -21.6% in test [3]; -82.8% in test [4]; 2.4% in test [5]; -23.8% in test [6].

On to `S=C(NCc1ccc(Cl)c(Cl)c1)Nc1ccccc1`, for which the growth inhibition is 98% (active) in test [1]; 99.2% (active) in test [2]; 99% (active) in test [3]; 98.2% (active) in test [4]; 97.3% (active) in test [5]; 98% (active) in test [6].

For `Cn1c(=O)c2c(nc(NCCNc3nc4c(c(=O)n(C)c(=O)n4C)n3C)n2C)n(C)c1=O`, the growth inhibition in test [1] is 1.85%; in test [2], -3.35%; in test [3], -46.2%; in test [4], -25.1%; in test [5], -20.8%; in test [6], -31.7%.

Consider `CCN(CC)CCOC(=O)c1ccc(N=Nc2cc(C(=O)O)ccc2O)cc1`, for which the growth inhibition is 14.8% in test [1]; -6.3% in test [2]; 4.1% in test [3]; -6.55% in test [4]; -0.8% in test [5]; -12.5% in test [6].
